Screening data deposited in PubChem by several laboratories.
E coli growth-1 = inhibitors of Escherichia coli growth. 0.21% of 330,000 active. OD600, 23 h; active compounds read low. OD600 absorbance (test concentration not listed). AID 1053175;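 active = OD600 absorbance below the run mean of sample wells minus 3.6 SD, in any replicate, cut at about 0.56 in these data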
phage Ecoli inh = E. coli growth loss with phage present; 0.26% of 360,000 active; inhibition, % at 11.9 µM; AID 651602; growth absorbance; in the data active = inhibition above about 11%
Tat transport = inhibitors of E. coli Tat protein transport | E. coli MC4100 TorA-mCherry Tat export, fluorescence | inhibition, % at 10 µM | 0.036% of 340,000 active | AID 488895;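 active = mean replicate inhibition at least 50% and at least half of replicates individually reaching 50%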;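 also: exported cargo escapes ClpAP degradation while cytoplasmic cargo is degraded and loses fluorescence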
AddAB inh = less growth of phage-infected E. coli with AddAB | inhibition, % at 11.9 µM | 0.29% of 330,000 active | E. coli expressing H. pylori AddAB, absorbance growth; in the data active = inhibition above about 12%
E coli growth-2 = reduces bacterial viability in AddAB counter-screen; E. coli V3065 growth, OD600 absorbance, 18 h; inhibition, % at 11.9 µM; 0.27% of 330,000 active; AID 449728;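 active = inhibition above the campaign's mean inhibition across all tested compounds plus 3 SD, cut at about 9.9% in these data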;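 also: uninfected addAB+ strain grown without phage in ampicillin broth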
RecBCD conf = growth loss of phage-infected V66 E. coli, RecBCD confirmation screen; shares compounds with phage Ecoli inh; E. coli V66 + T4 2- phage, growth OD; inhibition, % at 11.9 µM; 45% of 890 active; AID 651982;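 active = mean inhibition over triplicates exceeding the hit threshold derived in the original primary screen, cut at about 11% in these data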
Ecoli viability = counter-screen for RecBCD inhibitors: inhibitors of bacterial viability | shares compounds with phage Ecoli inh | E. coli viability, absorbance (OD) growth | inhibition, % at 11.9 µM | 29% of 890 active | AID 651983; in the data active = inhibition above about 20%;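 also: E. coli strain V66 grown with compound alone and no phage infection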
AddAB phage OD = growth loss of phage-infected AddAB E. coli, RecBCD counter-screen; shares compounds with phage Ecoli inh; 45% of 890 active; AID 651984; inhibition, % at 11.9 µM; E. coli expressing H. pylori AddAB + T4 phage, OD growth; gene 2 mutant T4, recBCD-deleted host;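 active = mean inhibition above the solvent-only control wells' mean plus 3 SD, cut at about 22% in these data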;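 also: higher means less bacterial growth from phage killing when AddAB is blocked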
Numbers stand for hits; i = inactive; nt = not tested or not shown. Compounds with a hit are over-represented: about 0.5% of the library has one in this group of screens.

SMILES | E coli growth-1 | phage Ecoli inh | Tat transport | AddAB inh | E coli growth-2 | RecBCD conf | Ecoli viability | AddAB phage OD
Cc1ccc(NCC(=O)N/N=C\c2ccc([N+](=O)[O-])o2)cc1 | nt | i | i | i | i | nt | nt | nt
Oc1c(I)cc(Cl)c2cccnc12 | 0.12 | 32 | i | 31 | 44 | 43 | 49 | 40
CCN1/C(=C/c2ccc3cc(C)ccc3[n+]2CC)Sc2cc(C)c(C)cc21 | 0.25 | 12.0 | i | nt | nt | i | i | 26.7
COc1ccc(Cc2noc(CN(C)CC3(N4CCOCC4)CCCCC3)n2)cc1OC | i | 94.1 | i | i | i | i | i | i
O=C(CC1CC=CCCC(Cc2ccc(F)cc2)C(=O)OC(c2ccccc2)CNC1=O)NC(CO)Cc1ccccc1 (configuration not stated) | i | nt | nt | nt | nt | nt | nt | nt
O=S(=O)(Nc1cc(Sc2ncn[nH]2)c(O)c2ccccc12)c1ccccc1 | i | 11.4 | i | nt | nt | i | i | i
Cc1cc(C(O)c2ncc(-c3ccc(Oc4ccccc4)cc3)[nH]2)ccc1F (configuration not stated) | nt | 11.4 | nt | nt | nt | i | i | i
CCOC(=O)c1ccc(NC(=O)CSc2nc3ncccc3[nH]2)cc1 | i | 11 | i | i | i | i | i | i
CN(C)c1ccc(-c2cc(O)c3ncccc3c2)cc1 | nt | 14 | i | i | 11 | i | i | i
C=C(C)CNC(=O)C1CCC(=O)N(CCCc2ccccc2)C1 (configuration not stated) | nt | 30.1 | i | i | i | i | i | i
CCCCCC(=O)Nc1cccc(C2=NOC3(C2)CC(C(N)=O)N(C(=O)c2ccc(Cl)cc2)C3)c1 (configuration not stated) | i | nt | nt | nt | nt | nt | nt | nt
CC1=NN(C(N)=S)C(=O)C1N=Nc1c(C)cc(C)cc1C (configuration not stated) | i | i | i | i | i | nt | nt | nt
CCC(=O)NC(c1cc(Cl)c2cccnc2c1O)C1CC1 (configuration not stated) | i | 14 | i | i | 11 | i | i | i
Cc1cc(C)cc(C(O)c2ncc(-c3ccc4ccccc4c3)[nH]2)c1 (configuration not stated) | nt | 18.4 | nt | nt | nt | 11.5 | i | 25.9
CCc1noc(C)c1C(=O)OCC(=O)Nc1ccc2c(c1)OCO2 | i | 11.8 | i | i | i | i | i | i
Cc1cc(O)cc(OC2OC(CO)C(O)C(O)C2O)c1 (configuration not stated) | i | nt | nt | nt | nt | nt | nt | nt
CNC(=O)Cn1ncc2c(C)n(Cc3ccc(C)cc3)c(C)c2c1=O | i | i | i | i | i | nt | nt | nt
Cn1c(C(C#N)=C2CCCCCN2)nc2ccccc21 | i | nt | nt | nt | nt | nt | nt | nt
COc1ccc(N/N=C/c2c(C(=O)O)ccc3ccccc23)cc1 | nt | 11.2 | i | i | 16.0 | i | i | i
O=[N+]([O-])c1cc2cccnc2c2ncccc12 | i | i | nt | i | i | nt | nt | nt
C[C@@H]1CN(c2c(F)c(F)c3c(=O)c(C(=O)O)cn(C4CC4)c3c2F)C[C@H](C)N1 | 0.067 | 98 | 68 | nt | nt | 103 | 105 | 104
CC1CN(C(C)CO)C(=O)c2cccc(NC(=O)NC3CCCCC3)c2OC1CN(C)C(=O)Nc1ccccc1 (configuration not stated) | i | nt | nt | nt | nt | nt | nt | nt
CCCCC(=O)NC(c1ccc(OC)cc1)c1ccc2cccnc2c1O (configuration not stated) | nt | i | nt | nt | nt | nt | nt | nt
Cc1ccccc1Cn1c(CN2CCN(C(=O)c3ccco3)CC2)nc2c1c(=O)n(C)c(=O)n2C | i | 97.0 | i | i | i | i | i | i
FC(F)Sc1ccc(NC(=S)NCc2ccccc2)cc1 | i | 12.7 | i | i | i | i | i | i
SMILES | E coli growth-1 | phage Ecoli inh | Tat transport | AddAB inh | E coli growth-2 | RecBCD conf | Ecoli viability | AddAB phage OD
CC(=O)NC(c1ccc(N(C)C)cc1)c1cc(Cl)c2cccnc2c1O (configuration not stated) | nt | 19 | nt | nt | nt | i | i | 22
On1onc2c3cc(-c4ccccc4)nc3ccc21 | 0.469 | 12.7 | i | i | 11.5 | i | i | i
O=C(COc1ccccc1)NN=Cc1ccc([N+](=O)[O-])o1 | i | nt | nt | nt | nt | nt | nt | nt
COc1ccc(NC(=O)Nc2ccc(F)cc2F)c(C)c1 | i | i | i | i | i | nt | nt | nt
CC(=O)NCCCc1nc2ccccc2n1Cc1ccccc1F | i | 22.4 | i | i | i | i | i | i
CC(C(=O)NCc1ccc(S(C)(=O)=O)cc1)C1C[C@]1(C)C(NC(=O)OCc1ccccc1)c1ccccc1 (some centres not stated) | i | nt | nt | nt | nt | nt | nt | nt
COC(=O)c1[nH]c(C)c(C(O)=C2C(=O)C(=O)N(CCN(C)C)C2c2ccccc2OC)c1C (configuration not stated) | i | nt | nt | nt | nt | nt | nt | nt
COc1ccc2cc(C(=O)N/N=C/c3sc4ccccc4c3O)ccc2c1 | nt | 23.0 | i | i | 12.0 | 13.6 | i | i
CCN1CC2C3C(=O)N(Cc4ccccc4)C(=O)C3[C@](Cc3ccccc3)(C1=O)N2C(=O)c1ccccc1 (some centres not stated) | i | nt | nt | nt | nt | nt | nt | nt
Oc1ccc(F)c2cccnc12 | i | i | i | i | i | nt | nt | nt
O=[N+]([O-])c1cc2c(ccc3occc32)o1 | nt | 101.4 | nt | nt | nt | 101.9 | 103.0 | 102.5
CCC(=O)Nc1cccc(C2=NOC3(C2)CC(C(N)=O)N(C(=O)c2cc([N+](=O)[O-])cc([N+](=O)[O-])c2)C3)c1 (configuration not stated) | i | nt | nt | nt | nt | nt | nt | nt
CCCCC(=O)NC(c1ccc(Cl)cc1Cl)c1ccc2cccnc2c1O (configuration not stated) | nt | 19 | i | nt | nt | 13 | i | 31
CNCC1Oc2c(NS(=O)(=O)c3ccccc3)cccc2C(=O)N(C(C)CO)CC1C (configuration not stated) | i | nt | nt | nt | nt | nt | nt | nt
O=C1c2cc(Cl)ccc2-c2c(O)cc(Cl)cc21 | i | 13 | i | nt | nt | i | i | i
COc1cccc(C2c3c(oc4ccccc4c3=O)C(=O)N2CCCN2CCOCC2)c1 (configuration not stated) | i | 15 | i | i | i | i | i | i
Cc1c(C(=O)NNC(=O)c2ccccc2O)oc2ccccc12 | nt | 12.9 | nt | nt | nt | i | i | i
CO[C@H]1C=CO[C@@]2(C)Oc3c(C)c(O)c4c(O)c(c(C=NN5CCN(C)CC5)c(O)c4c3C2=O)NC(=O)C(C)=CC=C[C@H](C)[C@H](O)[C@@H](C)[C@@H](O)[C@@H](C)[C@H](OC(C)=O)[C@@H]1C | nt | 76.4 | 75.0 | 48.7 | 41.6 | 78.2 | 90.1 | 92.8
O=C(NNS(=O)(=O)c1ccc(F)cc1)c1cc(Cl)ccc1O | i | 15 | i | nt | nt | i | i | i
OCC1OC(n2cnc3c(=S)nc[nH]c32)CC1O (configuration not stated) | i | 17.9 | i | nt | nt | i | i | i
COc1ccc(Cn2c(O)c(/C=N/NC(=O)c3cccnc3)c3ccccc3c2=O)cc1 | i | 15.4 | i | nt | nt | i | i | i
Oc1cc(-c2ccncc2)cc2cccnc12 | i | i | i | i | i | nt | nt | nt
Cc1c(Cl)cccc1NC(=S)NCc1ccc(F)cc1 | i | i | i | i | i | nt | nt | nt
